Laboratory results taken from PubChem BioAssay AID489025 (Southern Research Specialized Biocontainment Screening …, 2010).
Among all 2,300 compounds or so, about 790 (34%) were called active. The list shows a part of the results. Results with a measured potency or affinity are listed apart. Unmarked numbers belong to inactive results. The rule behind the calls is not given here.

Assay: THP-1 cell cytotoxicity, dose response, cytotoxicity control for non-replicating M. tuberculosis project (AID 489025)
Conditions: THP-1 cell viability; series mostly up to 40 µM; viability: at the top concentration

Going from `CC(=O)c1ccc(OCC(=O)Nc2ccc3c(c2)CCC3)cc1` to `O=C(Nc1ccc2c(c1)CCC2)c1ccc(Br)o1`, the “viability” value falls from 90.6% to 74.3%.

Compared with `Cc1nnc(N/N=C/c2ccc(-c3ccc(Br)cc3)o2)n1N`, `O=C(CN1CCOCC1)N/N=C/c1ccc(-c2ccc(Br)cc2)o1` is higher in “viability” value: 104% for the first, 113% for the second.

Compared with `CC(=O)N(c1nnc(-c2ccc(C)cc2)s1)C1CCCC1`, `Cc1ccc(/C=C2\SC(N3CCCC3)=NC2=O)cc1` is lower in “viability” value: 99.3% for the first, 91.7% for the second.

Compared with `O=C(c1ccccc1[N+](=O)[O-])N1N=C(c2ccccc2)CC1(O)C(F)(F)F` (configuration not stated), `CC1=NN(C(=O)CCCc2ccccc2)C(O)(C(F)(F)F)C1` (configuration not stated) is higher in “viability” value: 85.2% for the first, 103% for the second.

Compared with `CC1=NN(C(=O)c2cc(C)nn2C)C(O)(C(F)(F)F)C1` (configuration not stated), `CC1=NN(C(=O)c2csc(C(C)C)c2)C(O)(C(F)(F)F)C1` (configuration not stated) is lower in “viability” value: 112% for the first, 109% for the second.

`CCOC(=O)C1=C(C)NC(=O)NC1c1ccc(-c2ccc(F)cc2)o1` (configuration not stated) and `CCCOC(=O)c1cc(-c2ccc(C=O)o2)ccc1Cl` are the same in “viability” value: 100% for the first, 100% for the second.

Going from `COc1cccc(-c2nc(C=O)cs2)c1` to `COC(=O)c1cc(-c2ccc(OC)cc2)on1`, the “viability” value rises from 99.6% to 105%.

First: CCOC(=O)c1cc(-c2cccc([N+](=O)[O-])c2)on1
Second: COc1cccc(NC(=O)c2ccc(Cn3cc([N+](=O)[O-])cn3)o2)c1
The “viability” value of the first is lower: 95.3% for the first, 111% for the second.

Compared with `CC(NC(=O)c1cccc(F)c1)C1CC2CCC1C2` (configuration not stated), `O=C(CC1CC2CCC1C2)NCc1cccs1` (configuration not stated) is higher in “viability” value: 93.8% for the first, 100% for the second.

Going from `COc1ccc(CNC(=O)COC(=O)C2CC3C=CC2C3)cc1` (configuration not stated) to `COc1ccc(C(=O)COC(=O)c2ccc(Cl)nc2)c(OC)c1`, the “viability” value falls from 114% to 113%.

First: CCCCNC(=O)Nc1nnc(-c2ccc(Cl)cc2)o1
Second: CC1(c2nnc(-c3ccccc3)o2)CC(c2ccc(Cl)cc2)=NO1 (configuration not stated)
The “viability” value of the first is lower: 89.7% for the first, 112% for the second.

Going from `O=C(CCN1CCC(c2cccs2)=N1)c1cccs1` to `O=C(OCC(=O)N1CCC(c2ccccc2)=N1)c1ccc([N+](=O)[O-])s1`, the “viability” value falls from 91.7% to 85.2%.

Compared with `O=c1ccn(-c2ccccc2)[nH]1`, `N/C(=N\OC(=O)c1cccs1)c1ccccc1` is lower in “viability” value: 120% for the first, 90.9% for the second.

Going from `COC(=O)c1ccc(CO/N=C/c2ccc(OC)cc2)o1` to `CCCNC(=O)c1ccc(COc2ccc(C)cc2)o1`, the “viability” value falls from 117% to 110%.

Compared with `CCOC(=O)c1c(-c2ccc(C)o2)csc1NC(=O)CN1CCCCC1`, `CCOC(=O)c1c(-c2ccccc2)csc1NC(=O)CCN1CCOCC1` is higher in “viability” value: 76.7% for the first, 78.9% for the second.

First: Cc1ccc(C(=O)COC(=O)CCc2ccc(S(=O)(=O)N3CCCCC3)cc2)cc1
Second: O=C(OCC(=O)N1CCCc2ccccc21)c1ccc(S(=O)(=O)C(F)F)cc1
The “viability” value of the first is higher: 130% for the first, 113% for the second.

First: Cc1ccc(OCC(=O)N2CCCc3ccccc32)cc1
Second: O=C(COc1ccc2ccccc2c1Br)N1CCCC1
The “viability” value of the first is lower: 76% for the first, 107% for the second.

Compared with `COc1cc2c(cc1OC)CN(CCC(=O)c1ccc(Br)cc1)CC2`, `O=C(CCN1CCC(c2ccccc2)C1)c1ccccc1` (configuration not stated) is lower in “viability” value: 94.5% for the first, 82.5% for the second.

Going from `COc1ccc(C(O)CNc2ccc(C)cc2)cc1` (configuration not stated) to `COc1ccc(C(=O)CCNc2ccc(F)cc2)cc1`, the “viability” value rises from 86.4% to 94.5%.

First: COc1ccc(C(C)NC(=O)CCc2ccccc2)cc1 (configuration not stated)
Second: CCOC(=O)C(C)Oc1ccc(OCc2ccccc2)cc1 (configuration not stated)
The “viability” value of the first is higher: 105% for the first, 77.2% for the second.

Going from `CC(C)Oc1ccc(CNC(=O)Oc2ccccc2)cc1` to `COc1ccc(OC(=O)C(C)N2C(=O)c3ccccc3C2=O)cc1` (configuration not stated), the “viability” value rises from 112% to 123%.

Compared with `CN(C)Cc1ccccc1Sc1ccccc1Br`, `CCCn1c(CNc2ccccc2O)nc2ccccc21` is lower in “viability” value: 93% for the first, 75.4% for the second.

Compared with `COC(=O)COc1ccc2c(-c3ccc(OC)cc3)cc(=O)oc2c1`, `CCOC(=O)Nc1cccc(OCC(=O)Nc2ccc(OC)cc2OC)c1` is higher in “viability” value: 106% for the first, 111% for the second.

Compared with `CCOCC(=O)Nc1nc2ccc(C)cc2s1`, `Cc1nc2ccc(NC(=O)COc3cccc(F)c3)cc2s1` is lower in “viability” value: 103% for the first, 101% for the second.

First: O=C(Nc1nccs1)c1ccccn1
Second: Cc1ccc(C)c(-c2csc(NC(=O)c3cnccn3)n2)c1
The “viability” value of the first is higher: 103% for the first, 98.3% for the second.

First: O=C(Nc1c(F)cc(F)cc1Br)c1cc(-c2ccccc2)on1
Second: O=C(NNc1c(F)c(F)cc(F)c1F)c1cc2ccccc2oc1=O
The “viability” value of the first is higher: 110% for the first, 83.4% for the second.

Compared with `Cc1nc2ccc(OC(=O)c3ccccc3)cc2s1`, `Cc1cccc(OC(=O)c2ccc3nccnc3c2)c1` is lower in “viability” value: 126% for the first, 101% for the second.

Going from `CCOc1ccc2nc(/N=C/c3nc(-c4ccccc4)oc3O)sc2c1` to `Cc1ccc(/C(O)=C/c2nc3ccccc3oc2=O)cc1`, the “viability” value falls from 113% to 81.1%.

Compared with `O=C(NNc1nc2cc3c(cc2s1)OCCO3)c1ccccc1`, `O=C(NNc1nc2ccccc2s1)c1ccc(F)cc1` is lower in “viability” value: 94.1% for the first, 78% for the second.

Compared with `O=C(CNC(=O)c1ccccc1F)OCc1csc(-c2ccccc2)n1`, `CCOC(=O)CNC(=O)N1c2ccccc2Sc2ccccc21` is lower in “viability” value: 117% for the first, 94.3% for the second.

Going from `O=C(NCc1ccc2c(c1)OCO2)c1ccc(Cl)s1` to `O=C(CCS(=O)(=O)c1ccc(Cl)cc1)Oc1ccc2c(c1)OCO2`, the “viability” value rises from 98.2% to 110%.

First: C=CCc1ccc2oc(C(=O)OCC)cc(=O)c2c1O
Second: CCOC(=O)c1c(C)[nH]c(C)c1C(=O)COC(=O)c1ccc([N+](=O)[O-])s1
The “viability” value of the first is higher: 125% for the first, 83.1% for the second.

First: CCc1ccc(C(C)NC(=O)C2CCCO2)cc1 (configuration not stated)
Second: Cc1ccc(C(C)NC(=O)c2cc3ccccc3oc2=O)cc1C (configuration not stated)
The “viability” value of the first is higher: 106% for the first, 102% for the second.

Compared with `CC1=CC(=O)NP(=O)(Oc2ccc3ccccc3c2)N1` (configuration not stated), `C=CC(=O)Oc1ccc(N2Cc3ccccc3C2=O)cc1` is lower in “viability” value: 107% for the first, 105% for the second.

First: COc1cc(/C=C2/C(=O)NN(c3cccc(C)c3)C2=O)ccc1OC(=O)c1ccco1
Second: COc1cc(/C=N/Nc2ccc(Cl)c(C(=O)O)c2)ccc1OC(=O)c1ccco1
The “viability” value of the first is lower: 101% for the first, 102% for the second.

Compared with `COc1cc(NC(=O)C/C(C)=N/NC(=O)c2cccs2)c(OC)cc1Cl`, `CCCc1cc(C(=O)Nc2cccc(C(C)=O)c2)no1` is higher in “viability” value: 77.3% for the first, 120% for the second.

Compared with `Cc1cccc2nc(CSc3nc4cc([N+](=O)[O-])ccc4s3)cn12`, `COc1ccc(Cc2nnc(SCc3ccc([N+](=O)[O-])cc3)o2)cc1` is lower in “viability” value: 117% for the first, 86.3% for the second.

Compared with `O=C(O)c1ccc(NCc2ccc(Br)cc2)cc1`, `CC(=O)c1ccc(NC(=O)CCc2ccc(C)o2)cc1` is lower in “viability” value: 115% for the first, 92.8% for the second.

First: CCOC(=O)c1sc(NC(=O)CCN2CCOCC2)c(C(=O)OCC)c1C
Second: CCOC(=O)c1sc(NC(=O)CCN2CC(C)OC(C)C2)c(C(=O)OCC)c1C (configuration not stated)
The “viability” value of the first is higher: 96.3% for the first, 82.6% for the second.

Compared with `CC(C)CSc1nnc2c3ccccc3n(C)c2n1`, `CC(C)c1nnc(NC(=O)c2sc3ccccc3c2Cl)s1` is higher in “viability” value: 97% for the first, 107% for the second.

Compared with `O=C1CC(N2CCN(c3ccc(F)cc3)CC2)C(=O)N1Cc1ccccc1` (configuration not stated), `O=C(C1CCN(C2CC(=O)N(Cc3ccccc3)C2=O)CC1)N1CCCCCC1` (configuration not stated) is lower in “viability” value: 113% for the first, 103% for the second.

Going from `Nc1ccc2cc(Br)ccc2c1` to `Cc1cc(OCC(=O)Nc2ccncc2)ccc1Br`, the “viability” value rises from 105% to 119%.

First: CCOC(=O)C1(CC2CCCCO2)CCN(Cc2nccn2-c2ccc(OC)cc2)CC1 (configuration not stated)
Second: Clc1ccc(OC2CCN(Cc3nc(CC4CC4)no3)CC2)cc1
The “viability” value of the first is higher: 93.6% for the first, 90% for the second.

Going from `CCOC(=O)Cn1nc(/C=C/c2ccccc2)ccc1=O` to `O=C(N/N=C/C=C/c1ccccc1)c1cccs1`, the “viability” value rises from 115% to 120%.

First: O=C1NC(Cc2c[nH]c3ccccc23)C(=O)N1CCOc1ccccc1 (configuration not stated)
Second: O=C(OCC(=O)c1c[nH]c2ccccc12)c1ccc([N+](=O)[O-])s1
The “viability” value of the first is lower: 92.5% for the first, 92.8% for the second.

First: CC(C)c1nnc(NC(=O)c2cc3cc(Br)ccc3oc2=O)s1
Second: CCCc1nnc(NC(=O)c2cc3ccccc3oc2=O)s1
The “viability” value of the first is lower: 90.6% for the first, 108% for the second.

Compared with `COC(=O)C1=C(N)OC2=C(C(=O)CC(C)(C)C2)C1c1cccnc1` (configuration not stated), `CC1(C)CC(=O)C2=C(C1)OC(N)=C([N+](=O)[O-])C2c1ccc(C#N)s1` (configuration not stated) is higher in “viability” value: 101% for the first, 108% for the second.

Compared with `COc1ccccc1NC(=O)CCN1CCN(c2ccc(Cl)cc2)CC1`, `Cc1cccc(NC(=O)c2ccc(OC3CSC3)cc2)c1` is lower in “viability” value: 114% for the first, 87.2% for the second.

Going from `O=[N+]([O-])c1ccc(CSc2nnc(-c3cccnc3)o2)cc1` to `Cc1ccc(CSc2nnc(-c3cccnc3)o2)cc1`, the “viability” value rises from 94.9% to 105%.

Going from `CC1(c2nnc(-c3ccc(F)cc3)o2)CC(c2cccc(Cl)c2)=NO1` (configuration not stated) to `O=C(Nc1nnc(C2=COCCO2)o1)c1ccc(F)cc1`, the “viability” value falls from 102% to 81.9%.

Going from `COC(=O)CCn1c(C)cc(C(=O)COc2ccccc2C(N)=O)c1C` to `CCNC(=O)NC(=O)C(C)OC(=O)CCCSc1nc2ccccc2s1` (configuration not stated), the “viability” value rises from 70.3% to 99.5%.

Compared with `O=[N+]([O-])c1ccc(Nc2ccccc2)c2nonc12`, `O=[N+]([O-])c1ccc(Nc2ccccc2O)c2nonc12` is lower in “viability” value: 95.5% for the first, 79.9% for the second.

Going from `Cn1cccc1/C=N/NC(=O)c1ccncc1` to `C/C(=N/NC(=O)c1ccncc1)C1=C(O)CC(C)(C)CC1=O`, the “viability” value rises from 109% to 120%.

First: O=[N+]([O-])c1cncc([N+](=O)[O-])c1Nc1ccccc1Cl
Second: O=c1oc2ccccc2c(Nc2ccccc2O)c1[N+](=O)[O-]
The “viability” value of the first is lower: 70.5% for the first, 93.7% for the second.

First: O=C(N/N=C/c1ccc(OC(=O)c2cccs2)cc1)c1ccccn1
Second: O=C(OCC(=O)N1CCc2ccccc2C1)c1cccc([N+](=O)[O-])c1
The “viability” value of the first is lower: 88.1% for the first, 121% for the second.

Going from `CC(OC(=O)c1ccc([N+](=O)[O-])s1)C(=O)NC1CCCCC1C` (configuration not stated) to `CCc1cc(C=NC2CCCCC2)c(O)s1`, the “viability” value falls from 90.2% to 82.6%.

First: CC(C)(C)C(=O)/C=C/Nc1ccccc1O
Second: Cc1ccc(NC(=O)C2COc3ccccc3O2)nc1 (configuration not stated)
The “viability” value of the first is higher: 102% for the first, 94.7% for the second.

Going from `Cc1ccccc1C1=N/C(=C/c2cccnc2)C(=O)O1` to `CC(NC(=O)c1cc2ccccc2oc1=O)c1ccccc1` (configuration not stated), the “viability” value rises from 102% to 110%.

First: COc1cc(OC)c2c(OC)cccc2n1
Second: COc1ccc2c(c1)sc(=N)n2C
The “viability” value of the first is higher: 107% for the first, 74.8% for the second.

First: CSC1=N/C(=C\c2ccc3c(c2)OCO3)C(=O)S1
Second: COc1ccc(C(=O)Nc2nnc(C3=COCCO3)o2)cc1
The “viability” value of the first is higher: 116% for the first, 105% for the second.

Going from `CCCCOc1ccc(-c2nnn(C(C)C(=O)OCC)n2)cc1` (configuration not stated) to `CCc1nonc1NC(=O)COc1ccc(Cl)c(C)c1`, the “viability” value rises from 105% to 126%.
